High-throughput results from PubChem BioAssay.
The list is not random: actives were taken first. Their share in the collection is about 1.6%.
ABCB6 inh 2 – inhibitors of human ABC transporter ABCB6. Q9NP58. 360,000 tested, 0.19% active. fluorescence ratio to DMSO, % at 10 µM. K562-ABCB6 porphyrin accumulation, flow cytometry, 1 h; active compounds read low;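 active means fluorescence ratio to DMSO below 75%, the collection mean minus 3 SD; inconclusive means too few cells collected in the well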;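 further: signal is porphyrin accumulated inside mitochondria; 100% equals median channel fluorescence of DMSO control wells; lower ratio means ABCB6 inhibition with less porphyrin fluorescence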
Vif inh – blocks HIV Vif function | HEK293T cells, Vif self-association by quenched fluorescence, imaging, 24 h | 340,000 tested, 0.35% active | inhibition, % at 7.49 µM; in the data active means inhibition above about 50%, passing the limit was not always enough; inconclusive means no clear call, values can overlap the other calls; inactive means below about 31%
RAD54 branch – inhibitors of human RAD54 branch migration | inhibition, % at 10.4 µM | RAD54 Holliday junction branch migration, FAM/BHQ fluorescence | 360,000 tested, 0.14% active;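 active means mean normalized replicate activity at least 40 and at least half of replicates scoring 40 or more; inconclusive means only one of the two criteria met; inactive means mean below 40 and under half of replicates reaching 40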;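 further: 0% = median of neutral control wells and 100% = median of positive control wells; inhibitors cause a drop in the FAM fluorescence signal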
Target sequence (Q92698 whole entry, looked up): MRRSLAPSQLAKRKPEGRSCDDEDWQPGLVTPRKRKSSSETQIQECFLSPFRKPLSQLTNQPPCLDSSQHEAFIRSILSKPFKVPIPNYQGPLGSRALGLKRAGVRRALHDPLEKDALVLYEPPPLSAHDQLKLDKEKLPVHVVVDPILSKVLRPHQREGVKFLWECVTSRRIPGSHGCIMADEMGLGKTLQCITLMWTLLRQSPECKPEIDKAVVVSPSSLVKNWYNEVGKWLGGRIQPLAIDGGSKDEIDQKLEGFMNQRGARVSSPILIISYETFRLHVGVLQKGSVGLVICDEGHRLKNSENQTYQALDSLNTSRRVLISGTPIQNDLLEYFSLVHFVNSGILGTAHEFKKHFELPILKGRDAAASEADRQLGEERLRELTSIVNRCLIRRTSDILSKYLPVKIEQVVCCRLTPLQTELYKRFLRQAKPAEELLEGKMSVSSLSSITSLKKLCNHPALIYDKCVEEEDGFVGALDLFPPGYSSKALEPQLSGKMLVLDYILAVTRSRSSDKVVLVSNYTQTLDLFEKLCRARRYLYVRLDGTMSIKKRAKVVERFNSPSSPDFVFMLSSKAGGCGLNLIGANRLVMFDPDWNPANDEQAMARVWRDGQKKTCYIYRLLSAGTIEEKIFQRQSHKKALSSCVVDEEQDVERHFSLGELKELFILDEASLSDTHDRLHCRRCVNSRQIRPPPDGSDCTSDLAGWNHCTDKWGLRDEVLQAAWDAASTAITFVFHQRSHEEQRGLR
Glyco luc inh – blocks N-linked glycosylation in D54 reporter cells; D54 ERlucT glycosylation luciferase reporter, 24 h; percent of 100 nM tunicamycin response; 360,000 tested, 0.23% active; reporter increase, % at 12.5 µM;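 active means mean luciferase reporter signal, scaled so untreated is 0 and the glycosylation-blocking control 100, at or above a set limit in every replicate; inconclusive means mean reaches the limit but not every replicate does; inactive means mean below the limit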;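 further: luciferase carries N-glycosylation sites so blocking glycosylation raises the light; 0% = median of neutral control wells and 100% = median of 100 nM tunicamycin wells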
Myeloid diff MLP – myeloid differentiation induction | ER-HoxA9 myeloid progenitors, lysozyme-GFP differentiation, flow cytometry | calls only at 10 µM | 360,000 tested, 1% active | AID 624256;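 active means normalized GFP-positive differentiation at or above the plate's own cutoff, the solvent-only control mean plus 3 SD; inconclusive means no clear call, values can overlap the other calls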;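 further: cells exposed to compound for four days before flow analysis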
* = called active by the depositor; i = inactive; ? = inconclusive; . = not tested or not shown; + = active, no number.

SMILES	ABCB6 inh 2	Vif inh	RAD54 branch	Glyco luc inh	Myeloid diff MLP
COc1ccc2nc(Nc3ccc4c(c3)OCO4)sc2c1	94	53*	5	-3	i
COc1cc(C2c3cc4c(cc3C(O)C3COCC23)OCO4)cc(OC)c1OC (stereo unspecified)	99	-3	5	15	i
CCc1ccc2nc(N3CCN(C(=O)C(C)(C)C)CC3)sc2c1	97	?	-12	-3	+
C=CCn1c(C)c(C(C)=O)c(N2CCCC2)nc1=S	88	2	12	1	i
COc1cc(/C=C2/SC(=S)N(Cc3ccccc3)C2=O)cc(Cl)c1O	i	9	i	-4	+
O=C(CN1C(=O)COc2ccc(Cl)cc21)Nc1ccc2c(c1)OCCO2	89	.	.	-3	+
O=C(O)C[C@H]1C[C@@H]2c3cc(NS(=O)(=O)c4ccccc4)ccc3O[C@@H]2[C@H](CO)O1	.	.	-3	.	.
O=C1/C(=C\c2ccc(O)cc2)SC(=S)N1Cc1ccccc1	125	-2	-37	1	+
C[C@H](CO)N1C[C@H](C)[C@@H](CN(C)C(=O)C2CCOCC2)Oc2ncc(C#CC(C)(C)O)cc2C1=O	.	.	-4	.	.
COc1ccc(NC(=O)N[C@H]2CC[C@@H](CC(=O)NCc3ccccn3)O[C@@H]2CO)cc1	.	.	-2	.	.
O=C(c1ccc(S(=O)(=O)Cc2ccccc2F)c([N+](=O)[O-])c1)N1CCCCCC1	86	0	-7	-5	i
CO[C@H]1CN(C)C(=O)c2ccc(NC(=O)C3CCCCC3)cc2OC[C@@H](C)NC[C@@H]1C	.	.	4	.	.
COc1ccc(/C=N/NC(=O)c2cccc(NC(=O)c3ccccc3Cl)c2)cc1	101	9	5	34*	?
C[C@@H]1CN([C@H](C)CO)C(=O)c2cc(C3=CCCCC3)cnc2O[C@@H]1CN(C)C(=O)Cc1cccnc1	.	.	-1	.	.
Cc1ccsc1C1CC(=O)Nc2ccccc2S1 (stereo unspecified)	103	-8	1	2	+
COc1ccccc1OCC(=O)Nc1ccc(S(=O)(=O)N2CCN(C)CC2)cc1	94	-4	-12	-1	i
COCC(=O)N1C[C@H](C)[C@@H](OC)CN(C)C(=O)c2cc(NC(=O)c3ccc(OC)cc3)ccc2OC[C@@H]1C	.	.	7	.	.
C[C@H](CO)N1C[C@H](C)[C@@H](CN(C)S(=O)(=O)c2ccc(Cl)cc2)Oc2ccc(NC(=O)Cc3cn(C)c4ccccc34)cc2C1=O	.	.	4	.	.
COc1ccc(S(=O)(=O)N(C)C[C@H]2OCCCC[C@H](C)Oc3ccc(NC(=O)Nc4c(C)noc4C)cc3C(=O)N([C@H](C)CO)C[C@H]2C)cc1	.	.	-1	.	.
CCOC(=O)C1CCCN(Cc2ccc(OC)cc2OC)C1 (stereo unspecified)	88	55*	0	1	i
COc1cc(-c2noc(C)c2/C=C/c2ccc(OC(C)=O)cc2)cc(OC)c1OC	84	1	-10	27*	?
Cn1c(=O)cc2c3c(c(N4CCCCC4)ccc31)C(=O)c1ccccc1-2	165	-11	11	28*	i
Nc1ccc2c(O)cc(S(=O)(=O)O)cc2c1	98	0	73*	-1	i
Cc1cccc2cc(COC(=O)c3ccco3)c(=O)[nH]c12	101	64*	-15	-1	i
N#C/C=C1/NC(=O)c2ccccc2S1	107	1	2	-1	+
SMILES	ABCB6 inh 2	Vif inh	RAD54 branch	Glyco luc inh	Myeloid diff MLP
CC(=O)c1cccc(NC(=O)CCS(=O)(=O)c2cc3c(cc2C)NC(=O)CO3)c1	104	0	-7	1	i
Cc1ccccc1CSCC1Nc2ccc(C(=O)NCCc3ccccc3)cc2NC1=O (stereo unspecified)	110	5	-2	2	+
CCOC(=O)c1c(NC(C)=O)sc2c(OC)cccc12	98	0	4	0	i
O=C(CN1CCN(CCN2C(=O)c3cccc4cccc(c34)C2=O)CC1)c1ccc(F)cc1	99	-6	.	24	i
COc1ccc2nc(Nc3nc4cc5c(cc4s3)OCO5)sc2c1	101	5	.	2	i
O=C(NCc1ccccc1)C1Cc2c(-c3cccc(F)c3)ccnc2O1 (stereo unspecified)	80	13	2	35*	?
CC(=O)Nc1ccc(NC(=O)[C@@H]2CCCC[C@@H]2C(=O)O)cc1	98	83*	2	2	i
COCC#Cc1cnc2c(c1)C(=O)N([C@H](C)CO)C[C@H](C)[C@@H](CN(C)Cc1ccc(F)cc1)O2	.	.	3	.	.
